# Results published in ChEMBL document CHEMBL1961873, “Compounds: GSK PKIS; Assays: Nanosyn kinase panel” (2012).
# Columns and labels:
# [1] = molecular target: Mast/stem cell growth factor receptor Kit (Homo sapiens) (UniProt P10721); conditions: at 1 µM
# [2] = tested on: Mast/stem cell growth factor receptor Kit (Homo sapiens), P10721 [D816V]; conditions: at 0.1 µM
# [3] = tested on: Mast/stem cell growth factor receptor Kit (Homo sapiens), P10721 [D816V]; conditions: at 1 µM
# [4] = tested on: Mast/stem cell growth factor receptor Kit (Homo sapiens), P10721 [T670I]; conditions: at 0.1 µM
# [5] = tested on: Mast/stem cell growth factor receptor Kit (Homo sapiens), P10721 [T670I]; conditions: at 1 µM
# [6] = tested on: Mast/stem cell growth factor receptor Kit (Homo sapiens), P10721 [V560G]; conditions: at 0.1 µM
# [7] = tested on: Mast/stem cell growth factor receptor Kit (Homo sapiens), P10721 [V560G]; conditions: at 1 µM
# [8] = molecular target: Tyrosine-protein kinase Lck (Homo sapiens) (UniProt P06239); conditions: at 0.1 µM
# [9] = molecular target: Tyrosine-protein kinase Lck (Homo sapiens) (UniProt P06239); conditions: at 1 µM
# [10] = molecular target: Leukocyte tyrosine kinase receptor (Homo sapiens) (UniProt P29376); conditions: at 0.1 µM
# [11] = molecular target: Leukocyte tyrosine kinase receptor (Homo sapiens) (UniProt P29376); conditions: at 1 µM
# [12] = molecular target: Tyrosine-protein kinase Lyn (Homo sapiens) (UniProt P07948); conditions: at 0.1 µM
# [13] = molecular target: Tyrosine-protein kinase Lyn (Homo sapiens) (UniProt P07948); conditions: at 1 µM
# [14] = molecular target: Tyrosine-protein kinase Lyn (Homo sapiens) (UniProt P07948); conditions: at 0.1 µM; remark: listed apart in the source
# [15] = molecular target: Tyrosine-protein kinase Lyn (Homo sapiens) (UniProt P07948); conditions: at 1 µM; remark: listed apart in the source
# [16] = molecular target: T1, Tyrosine-protein kinase Mer (Homo sapiens) (UniProt Q12866); conditions: at 0.1 µM
# T1 sequence (whole entry): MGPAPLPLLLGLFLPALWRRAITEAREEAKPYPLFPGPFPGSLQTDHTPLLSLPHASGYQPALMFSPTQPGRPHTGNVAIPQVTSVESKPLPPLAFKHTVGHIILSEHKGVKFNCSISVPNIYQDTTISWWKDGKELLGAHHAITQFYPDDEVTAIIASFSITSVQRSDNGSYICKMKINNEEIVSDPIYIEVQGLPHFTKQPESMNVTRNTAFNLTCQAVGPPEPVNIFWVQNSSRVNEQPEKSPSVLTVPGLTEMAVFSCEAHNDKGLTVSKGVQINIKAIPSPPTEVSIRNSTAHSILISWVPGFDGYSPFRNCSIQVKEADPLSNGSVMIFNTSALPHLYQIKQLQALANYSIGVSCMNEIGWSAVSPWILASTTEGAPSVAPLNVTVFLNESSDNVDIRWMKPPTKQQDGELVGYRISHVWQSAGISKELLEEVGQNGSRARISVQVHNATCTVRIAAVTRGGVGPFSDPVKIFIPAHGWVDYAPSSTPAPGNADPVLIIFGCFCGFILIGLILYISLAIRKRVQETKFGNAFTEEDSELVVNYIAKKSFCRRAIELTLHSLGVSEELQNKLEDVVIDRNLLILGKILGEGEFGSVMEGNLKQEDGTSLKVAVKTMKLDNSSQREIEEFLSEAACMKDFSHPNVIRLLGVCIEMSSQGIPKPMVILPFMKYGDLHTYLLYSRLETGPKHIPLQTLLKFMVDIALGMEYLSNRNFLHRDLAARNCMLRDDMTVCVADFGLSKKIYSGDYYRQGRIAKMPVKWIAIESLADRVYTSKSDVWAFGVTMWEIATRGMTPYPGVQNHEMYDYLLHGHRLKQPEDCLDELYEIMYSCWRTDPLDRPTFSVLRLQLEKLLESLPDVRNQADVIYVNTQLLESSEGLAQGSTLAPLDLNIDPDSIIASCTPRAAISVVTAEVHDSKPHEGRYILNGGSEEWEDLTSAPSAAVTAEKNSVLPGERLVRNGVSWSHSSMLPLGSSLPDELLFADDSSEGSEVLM
# [17] = molecular target: T1, Tyrosine-protein kinase Mer (Homo sapiens); conditions: at 1 µM
# [18] = molecular target: Hepatocyte growth factor receptor (Homo sapiens) (UniProt P08581); conditions: at 0.1 µM
# [19] = molecular target: Hepatocyte growth factor receptor (Homo sapiens) (UniProt P08581); conditions: at 1 µM
# [20] = molecular target: T2, Muscle, skeletal receptor tyrosine-protein kinase (Homo sapiens) (UniProt O15146); conditions: at 0.1 µM;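 further: values are mean inhibition of MuSK from the GSK PKIS kinase screening panel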
# T2 sequence (whole entry): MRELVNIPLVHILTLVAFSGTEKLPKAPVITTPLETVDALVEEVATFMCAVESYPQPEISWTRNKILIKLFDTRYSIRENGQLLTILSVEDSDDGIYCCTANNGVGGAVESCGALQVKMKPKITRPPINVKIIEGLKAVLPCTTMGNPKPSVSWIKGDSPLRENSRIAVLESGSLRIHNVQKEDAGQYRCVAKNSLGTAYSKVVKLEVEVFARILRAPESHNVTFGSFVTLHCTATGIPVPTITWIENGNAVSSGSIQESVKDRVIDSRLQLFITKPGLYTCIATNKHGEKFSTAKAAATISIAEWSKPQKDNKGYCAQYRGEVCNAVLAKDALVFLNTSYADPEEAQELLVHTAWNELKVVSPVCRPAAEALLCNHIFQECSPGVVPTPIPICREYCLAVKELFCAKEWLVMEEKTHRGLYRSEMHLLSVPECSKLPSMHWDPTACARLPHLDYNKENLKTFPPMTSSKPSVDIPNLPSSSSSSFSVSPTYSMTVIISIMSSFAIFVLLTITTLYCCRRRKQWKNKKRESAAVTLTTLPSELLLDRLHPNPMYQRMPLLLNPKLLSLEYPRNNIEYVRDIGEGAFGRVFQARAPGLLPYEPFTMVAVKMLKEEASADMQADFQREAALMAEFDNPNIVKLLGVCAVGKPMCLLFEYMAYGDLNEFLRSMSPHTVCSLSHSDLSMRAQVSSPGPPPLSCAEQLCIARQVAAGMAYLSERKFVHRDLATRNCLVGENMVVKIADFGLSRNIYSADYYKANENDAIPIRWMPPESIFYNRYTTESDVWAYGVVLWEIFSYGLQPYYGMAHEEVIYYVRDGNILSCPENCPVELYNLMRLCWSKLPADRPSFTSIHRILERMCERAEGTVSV
# Chain of Hepatocyte growth factor receptor (Homo sapiens) (P08581 whole entry): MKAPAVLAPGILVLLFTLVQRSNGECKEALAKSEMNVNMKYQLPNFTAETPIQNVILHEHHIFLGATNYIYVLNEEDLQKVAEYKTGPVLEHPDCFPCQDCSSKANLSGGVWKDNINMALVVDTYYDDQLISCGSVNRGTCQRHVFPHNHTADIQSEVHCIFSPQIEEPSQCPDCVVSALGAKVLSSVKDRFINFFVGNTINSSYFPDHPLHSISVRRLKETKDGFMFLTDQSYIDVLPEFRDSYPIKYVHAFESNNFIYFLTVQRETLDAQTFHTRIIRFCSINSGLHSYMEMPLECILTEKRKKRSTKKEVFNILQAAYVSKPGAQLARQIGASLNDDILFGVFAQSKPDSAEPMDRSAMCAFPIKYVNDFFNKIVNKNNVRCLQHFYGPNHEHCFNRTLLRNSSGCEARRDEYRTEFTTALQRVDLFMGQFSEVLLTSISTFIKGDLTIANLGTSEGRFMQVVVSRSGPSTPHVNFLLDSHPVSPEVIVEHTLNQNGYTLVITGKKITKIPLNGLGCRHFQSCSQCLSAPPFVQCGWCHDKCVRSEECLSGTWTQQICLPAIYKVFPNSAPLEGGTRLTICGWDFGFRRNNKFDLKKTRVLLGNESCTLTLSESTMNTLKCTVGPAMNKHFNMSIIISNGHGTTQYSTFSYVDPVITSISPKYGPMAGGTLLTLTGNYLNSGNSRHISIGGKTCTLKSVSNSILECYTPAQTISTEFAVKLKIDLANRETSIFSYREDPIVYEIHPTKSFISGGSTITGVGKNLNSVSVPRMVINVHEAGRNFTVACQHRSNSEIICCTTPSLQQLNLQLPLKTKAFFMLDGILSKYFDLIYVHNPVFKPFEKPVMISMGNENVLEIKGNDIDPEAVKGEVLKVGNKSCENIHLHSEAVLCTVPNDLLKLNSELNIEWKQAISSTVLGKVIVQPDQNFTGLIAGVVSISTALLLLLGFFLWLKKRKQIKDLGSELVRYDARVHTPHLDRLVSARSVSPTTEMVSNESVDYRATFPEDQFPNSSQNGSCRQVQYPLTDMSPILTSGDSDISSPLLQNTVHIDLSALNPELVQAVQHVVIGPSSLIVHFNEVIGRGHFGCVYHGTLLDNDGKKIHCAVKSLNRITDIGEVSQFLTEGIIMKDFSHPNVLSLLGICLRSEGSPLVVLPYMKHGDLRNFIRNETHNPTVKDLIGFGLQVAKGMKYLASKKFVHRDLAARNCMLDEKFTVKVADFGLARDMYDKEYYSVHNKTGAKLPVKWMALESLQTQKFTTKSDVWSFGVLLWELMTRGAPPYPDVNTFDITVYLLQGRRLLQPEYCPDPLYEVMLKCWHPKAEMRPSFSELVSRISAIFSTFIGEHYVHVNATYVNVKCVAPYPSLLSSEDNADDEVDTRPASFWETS
# Chain of Mast/stem cell growth factor receptor Kit (Homo sapiens) (P10721 whole entry): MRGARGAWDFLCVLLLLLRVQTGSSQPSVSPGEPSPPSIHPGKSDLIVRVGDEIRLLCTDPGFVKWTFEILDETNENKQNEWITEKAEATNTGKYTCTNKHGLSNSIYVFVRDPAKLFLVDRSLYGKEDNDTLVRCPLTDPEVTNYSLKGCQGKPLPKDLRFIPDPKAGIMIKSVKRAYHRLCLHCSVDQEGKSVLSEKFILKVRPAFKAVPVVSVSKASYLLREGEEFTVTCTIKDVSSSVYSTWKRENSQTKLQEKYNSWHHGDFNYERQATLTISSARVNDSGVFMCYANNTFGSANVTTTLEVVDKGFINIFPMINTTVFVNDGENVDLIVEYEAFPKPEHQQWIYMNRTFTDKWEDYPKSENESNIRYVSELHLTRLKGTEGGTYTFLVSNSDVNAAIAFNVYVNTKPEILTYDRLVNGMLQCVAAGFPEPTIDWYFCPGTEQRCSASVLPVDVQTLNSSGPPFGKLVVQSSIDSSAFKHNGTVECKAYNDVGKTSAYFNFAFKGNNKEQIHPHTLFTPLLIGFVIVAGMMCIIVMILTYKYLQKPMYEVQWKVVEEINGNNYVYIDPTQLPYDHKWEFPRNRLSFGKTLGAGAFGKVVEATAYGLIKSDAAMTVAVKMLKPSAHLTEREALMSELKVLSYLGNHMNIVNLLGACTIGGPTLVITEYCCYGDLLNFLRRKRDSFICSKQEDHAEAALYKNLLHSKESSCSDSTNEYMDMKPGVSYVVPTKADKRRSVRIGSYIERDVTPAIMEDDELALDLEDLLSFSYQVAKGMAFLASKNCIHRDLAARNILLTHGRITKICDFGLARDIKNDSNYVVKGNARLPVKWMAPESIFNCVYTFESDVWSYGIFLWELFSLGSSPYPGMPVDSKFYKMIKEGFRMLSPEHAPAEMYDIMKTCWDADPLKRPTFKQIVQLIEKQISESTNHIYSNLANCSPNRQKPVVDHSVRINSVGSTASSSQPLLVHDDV
# Chain of Leukocyte tyrosine kinase receptor (Homo sapiens) (P29376 whole entry): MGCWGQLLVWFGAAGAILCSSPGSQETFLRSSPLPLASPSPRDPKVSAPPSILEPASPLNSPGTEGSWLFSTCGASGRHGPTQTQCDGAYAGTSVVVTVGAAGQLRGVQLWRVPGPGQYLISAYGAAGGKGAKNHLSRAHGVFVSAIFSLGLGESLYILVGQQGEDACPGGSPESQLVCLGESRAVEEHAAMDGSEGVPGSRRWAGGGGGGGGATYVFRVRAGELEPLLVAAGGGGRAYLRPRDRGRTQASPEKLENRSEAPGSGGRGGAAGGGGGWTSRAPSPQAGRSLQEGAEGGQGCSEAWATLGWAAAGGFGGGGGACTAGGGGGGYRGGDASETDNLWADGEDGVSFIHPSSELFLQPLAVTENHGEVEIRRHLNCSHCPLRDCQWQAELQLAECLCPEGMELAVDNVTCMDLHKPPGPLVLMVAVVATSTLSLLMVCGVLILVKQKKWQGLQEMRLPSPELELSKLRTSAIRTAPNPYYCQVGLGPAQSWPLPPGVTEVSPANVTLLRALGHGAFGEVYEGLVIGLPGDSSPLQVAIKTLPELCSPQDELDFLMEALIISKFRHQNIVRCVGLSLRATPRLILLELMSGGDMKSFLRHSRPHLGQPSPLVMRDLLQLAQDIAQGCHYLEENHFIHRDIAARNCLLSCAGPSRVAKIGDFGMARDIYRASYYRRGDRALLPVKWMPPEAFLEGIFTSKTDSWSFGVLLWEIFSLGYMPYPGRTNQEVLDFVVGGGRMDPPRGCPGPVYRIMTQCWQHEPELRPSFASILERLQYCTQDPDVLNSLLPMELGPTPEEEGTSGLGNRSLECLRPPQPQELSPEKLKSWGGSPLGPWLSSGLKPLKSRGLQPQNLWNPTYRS
# Chain of Mast/stem cell growth factor receptor Kit (Homo sapiens), P10721 [T670I] (P10721 whole entry T670I): as the sequence (P10721 whole entry) above, with T670I counted along it
# Chain of Tyrosine-protein kinase Lck (Homo sapiens) (P06239 2-509 limits assumed): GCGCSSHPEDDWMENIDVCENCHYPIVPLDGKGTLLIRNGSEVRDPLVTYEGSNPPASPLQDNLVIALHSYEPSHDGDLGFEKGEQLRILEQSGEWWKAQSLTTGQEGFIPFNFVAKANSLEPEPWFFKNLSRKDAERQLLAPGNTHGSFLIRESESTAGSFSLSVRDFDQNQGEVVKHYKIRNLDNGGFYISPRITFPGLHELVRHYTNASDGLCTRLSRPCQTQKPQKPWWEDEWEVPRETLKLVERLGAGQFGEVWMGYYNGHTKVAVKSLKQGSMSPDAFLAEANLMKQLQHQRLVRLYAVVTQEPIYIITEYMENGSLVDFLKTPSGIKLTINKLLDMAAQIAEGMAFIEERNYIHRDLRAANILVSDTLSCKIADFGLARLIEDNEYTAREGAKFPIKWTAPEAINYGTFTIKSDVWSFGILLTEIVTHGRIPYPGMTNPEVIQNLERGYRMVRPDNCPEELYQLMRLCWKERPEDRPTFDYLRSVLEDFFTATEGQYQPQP
# Chain of Mast/stem cell growth factor receptor Kit (Homo sapiens), P10721 [V560G] (P10721 whole entry V560G): as the sequence (P10721 whole entry) above, with V560G counted along it
# Chain of Mast/stem cell growth factor receptor Kit (Homo sapiens), P10721 [D816V] (P10721 whole entry D816V): as the sequence (P10721 whole entry) above, with D816V counted along it
# Chain of Tyrosine-protein kinase Lyn (Homo sapiens) (P07948 2-512 limits assumed): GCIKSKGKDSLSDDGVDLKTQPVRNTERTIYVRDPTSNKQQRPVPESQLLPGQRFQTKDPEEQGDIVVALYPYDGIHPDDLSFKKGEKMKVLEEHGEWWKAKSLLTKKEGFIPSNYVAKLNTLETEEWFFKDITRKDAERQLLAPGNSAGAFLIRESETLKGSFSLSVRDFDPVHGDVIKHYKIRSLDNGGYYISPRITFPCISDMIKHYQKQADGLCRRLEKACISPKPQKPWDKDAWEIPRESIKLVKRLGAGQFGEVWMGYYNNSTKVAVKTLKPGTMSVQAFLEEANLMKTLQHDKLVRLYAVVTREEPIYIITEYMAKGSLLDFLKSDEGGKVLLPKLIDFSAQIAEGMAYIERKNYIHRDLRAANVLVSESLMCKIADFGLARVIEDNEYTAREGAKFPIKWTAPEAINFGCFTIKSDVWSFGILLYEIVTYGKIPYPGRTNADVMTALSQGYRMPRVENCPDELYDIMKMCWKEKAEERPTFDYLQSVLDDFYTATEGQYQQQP
SMILES,inhibition [1],inhibition [2],inhibition [3],inhibition [4],inhibition [5],inhibition [6],inhibition [7],inhibition [8],inhibition [9],inhibition [10],inhibition [11],inhibition [12],inhibition [13],inhibition [14],inhibition [15],inhibition [16],inhibition [17],inhibition [18],inhibition [19],inhibition [20]
NS(=O)(=O)c1ccc(NC=C2C(=O)Nc3ccc4ncsc4c32)cc1,94.3%,8.42%,31%,19.8%,67.2%,1.8%,32%,5.47%,30.9%,4.74%,17.3%,11.5%,47.1%,7.96%,40.9%,3.9%,16.3%,18.8%,62.2%,23.7%
NS(=O)(=O)c1cccc(-c2cc3ccncc3cc2OCc2ccccc2)c1,8.38%,6.43%,5.87%,2.04%,1.1%,3.77%,9.47%,2.52%,5.46%,2.44%,1.46%,5.16%,6.45%,2.95%,3.74%,4.79%,8.95%,3.75%,4.68%,0.26%
NC(=O)c1sc(-n2cnc3ccccc32)cc1OCc1ccccc1Br,5.34%,2.22%,4.99%,1.31%,4.08%,-5.3%,-0.34%,3.94%,5.49%,4.25%,6.11%,4.01%,6.01%,1.96%,3.34%,1.26%,2.98%,3.2%,6.5%,3.93%
CS(=O)(=O)CCNCc1nc(-c2ccc3ncnc(Nc4ccc(OCc5cccc(C(F)(F)F)c5)cc4)c3c2)cs1,12.8%,-0.14%,1.52%,-0.86%,3.13%,0.77%,6.02%,2.25%,6.83%,3.1%,3.87%,2.63%,2.07%,2.44%,1.23%,3.74%,5.41%,4.81%,2.51%,1.29%
COC(=O)Nc1nc2cc(Oc3ccc(NC(=O)Nc4cccc(Br)c4)cc3)ccc2[nH]1,100%,2.97%,4.47%,33%,56.8%,69.5%,86.4%,5%,10.5%,3.48%,3.57%,9.62%,15.2%,7.97%,13.8%,1.37%,3.46%,3.78%,6.03%,22.3%
N#Cc1cccc(Nc2nccc(-c3cnn4ncccc34)n2)c1,100%,4.4%,9.63%,32.2%,88.5%,24.4%,71.6%,4.61%,18.3%,6.31%,12.7%,6.49%,31.5%,4.82%,22.2%,7.85%,46%,6.82%,17.3%,5.72%
NS(=O)(=O)c1ccc(N/N=C2\C(=O)Nc3ccc(Cl)cc32)cc1,89.8%,1.33%,3.24%,5.37%,41.2%,2.89%,30.3%,1.35%,3.7%,3.2%,4.81%,4.69%,8.22%,1.56%,6.78%,1.61%,1.21%,7.96%,7.49%,4.35%
Nc1nccc(C#Cc2cncnc2Nc2ccc(OCc3cccc(F)c3)c(Cl)c2)n1,2.68%,3.2%,2.1%,1.97%,1.54%,-1.72%,1.13%,1.54%,8.03%,3.49%,2.75%,3.62%,3.49%,3.64%,1.57%,2.77%,9.35%,4.74%,8.47%,4.37%
O=C1Nc2ccc(-c3cccnc3)cc2C1=Cc1cc(Br)c(O)c(Br)c1,3.66%,3.44%,2.96%,3.51%,0.52%,0.16%,2.16%,3.31%,13.2%,4.94%,23%,2.95%,11.1%,1.54%,9.06%,1.25%,2.23%,2.89%,5.75%,3.42%
C[C@@H](Oc1cc(-n2cnc3ccc(OC[C@@H](O)CO)cc32)sc1C(N)=O)c1ccccc1Cl,4.68%,-3.17%,1.58%,-1.2%,0.87%,3.36%,2.13%,1.2%,6.12%,-0.43%,3.54%,-0.6%,3.84%,-0.83%,2.72%,5.8%,3.84%,-4.12%,-4.35%,9.09%
NS(=O)(=O)c1ccc(-c2cc3ccncc3cc2OCc2ccccc2)cc1,8.06%,2.17%,3.92%,2.02%,4.23%,0.41%,0.33%,1.15%,3.87%,6.08%,14.8%,5.43%,8.06%,4.33%,5.23%,0.4%,1.77%,9.74%,5.85%,1.45%
CC(C)c1ccc2c(c1)NC(=O)/C2=N/Nc1ccc(S(N)(=O)=O)cc1,31.5%,-0.12%,1.26%,0.1%,5.91%,9.17%,19.4%,1.79%,8.63%,1.63%,0.89%,3.02%,12.2%,2.61%,10.5%,0.63%,1.96%,0.7%,1.76%,-0.51%
NS(=O)(=O)c1cccc(Nc2cc(-c3ccc(F)cc3)n[nH]2)c1,84.5%,2.34%,4.52%,3.28%,20.1%,6.14%,38%,1.18%,6.1%,3.59%,4.08%,5.86%,10.7%,3.31%,8.61%,1.94%,2.95%,9.61%,4.41%,3.78%
C[C@@H](Oc1cc(-n2cnc3ccc(OCC4CCN(C)CC4)cc32)sc1C(N)=O)c1ccccc1C(F)(F)F,0.09%,-2%,-1.63%,-0.04%,0.36%,2.2%,4.85%,5.2%,33.8%,-0.86%,3.18%,1.14%,18.9%,1.52%,16.5%,-0.95%,6.99%,2.85%,9.84%,41.3%
Nc1nccc(-c2c(-c3ccc(F)cc3)nn3cc(C(F)(F)F)ccc23)n1,1.1%,1.51%,-0.82%,-0.08%,-0.07%,1.43%,0.2%,2.62%,4.27%,1.83%,2.62%,1.67%,2.06%,1.33%,2.59%,-0.89%,0.12%,2.79%,0.01%,-1.22%
CN1CCN(C(=O)c2ccc(NC(=O)Nc3ccc(N(C)c4ccnc(Nc5ccc(CS(C)(=O)=O)cc5)n4)cc3)cc2)CC1,88.5%,1.27%,2.73%,10.6%,58.7%,75.1%,93.2%,5.01%,23.9%,2.61%,10.7%,2.45%,19.7%,1.67%,18.1%,12.8%,52.3%,45.6%,77.4%,5.5%
COc1cc2ncn(-c3cc(OCc4ccccc4S(C)(=O)=O)c(C#N)s3)c2cc1OC,7.97%,2.49%,5.22%,3.82%,2.96%,–,0.98%,23.3%,69.2%,4%,7.89%,20.4%,65.6%,15.1%,60.9%,35.4%,77.1%,5.94%,15.6%,13.2%
